Measurements taken from PubChem BioAssay.
Activity calls are given as the source filed them.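 The calls were made as follows: active = inhibition above 20% together with a positive visual image hit; inconclusive = visual image hit but inhibition not above 20%; inactive = no visual image hit.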

test: inhibitors of TNFa-induced NFkB p65 translocation, primary screen, imaging, HUVEC, MLSMR starter and 10KST1 sets (AID 438); details: HUVEC TNFa-induced p65 nuclear translocation; cell count: measured here: nuclei count (cytotoxicity indicator), at 2.08 µM; inhibition: at 2 µM, stronger effect = higher value, 0% TNFa-plus-vehicle, 100% no-TNFa wells;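 also: compound added about 3h40 before a 20 min TNFalpha stimulation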;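 as to inhibition: signal is the nuclear over cytoplasmic p65 intensity ratio per well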

What does the source list for `Cn1c(SCC(=O)c2ccc(-c3ccccc3)cc2)nnc1-c1ccco1`?
cell count: 248; inhibition: 4.3% (inactive)

What does the source list for `Cc1ccccc1NC(=O)CSc1nnc(Cc2cccn2C)n1-c1ccc(F)cc1`?
cell count: 813; inhibition: 4.2% (inactive)

With `CC(=O)N1CCc2c(sc(NC(=O)c3ccc(S(=O)(=O)N(C)C)cc3)c2C#N)C1` as the molecule, how does the inhibition read?
The inhibition was -0.8% (inactive).

And the cell count?
Its cell count is 660.

With `Cc1c(NC(=O)c2nn(C)c(=O)c3ccccc23)c(=O)n(-c2ccccc2)n1C` as the molecule, how does the inhibition read?
The inhibition was 4.2% (inactive).

And the cell count?
The cell count was 426.

With `CCOC(=O)C1C(=O)N(C(=O)c2ccc(OC)cc2)CC1c1ccccc1` (stereo not given) as the molecule, how does the inhibition read?
Its inhibition is -7.6% (inactive).

And the cell count?
The cell count was 423.

Which inhibition does the source give for `C=CCSc1nnc(-c2cccnc2)o1` here?
Its inhibition is 8.2% (inactive).

And the cell count?
Its cell count is 566.

With `O=C(CCCn1c(=S)[nH]c2cc3c(cc2c1=O)OCO3)N1CCN(c2ccccc2F)CC1` as the molecule, how does the cell count read?
Its cell count is 402.

What about the inhibition of the same molecule?
Its inhibition is -9.1% (inactive).

Which inhibition does the source give for `COc1ccc(OCC(=O)Nc2ccc(N3CCOCC3)c(Cl)c2)cc1` here?
Its inhibition is 7.5% (inactive).

And the cell count?
The cell count was 651.

Which results are given for `CCNc1ccc2c(Cl)cc(=O)oc2c1`?
cell count: 356; inhibition: -2.5% (inactive)

For `Cc1cc(Br)ccc1NC(=O)CCN1C(=O)c2ccncc2C1=O`, which cell count is on record?
Its cell count is 403.

And the inhibition?
The inhibition was 3.8% (inactive).

Which inhibition does the source give for `CC(=O)Nc1ccc(S(=O)(=O)N2CCN(C(=O)CCC3CCCC3)CC2)cc1` here?
The inhibition was -0.8% (inactive).

What about the cell count of the same molecule?
The cell count was 312.

Which inhibition does the source give for `Cc1ccccc1NC(=O)C1CCCN(S(=O)(=O)c2cccc3cccnc23)C1` (stereo not given) here?
The inhibition was 6.8% (inactive).

What about the cell count of the same molecule?
The cell count was 613.

Which results are given for `C(#Cc1ccccc1)Cn1nnc2ccccc21`?
inhibition: 18% (inactive); cell count: 288

For `COc1ccccc1N1CCN(C/C(O)=C(\C#N)c2nc(-c3ccccc3)cs2)CC1`, which inhibition is on record?
The inhibition was -3.4% (inactive).

What about the cell count of the same molecule?
The cell count was 475.

For `Cn1c(CN2CCOCC2)nnc1SCC(=O)NCCc1ccccc1`, which cell count is on record?
Its cell count is 444.

And the inhibition?
The inhibition was -1% (inactive).

Which cell count does the source give for `Nc1nc(CSc2nc3ccccc3[nH]2)nc(N2CCOCC2)n1` here?
The cell count was 675.

And the inhibition?
The inhibition was -17.6% (inactive).

For `CN1CCN(c2nc(-c3ccncc3)nc3ccccc23)CC1`, which inhibition is on record?
The inhibition was -13.1% (inactive).

And the cell count?
The cell count was 324.

Which inhibition does the source give for `Cc1cc(=O)[nH]c(SCC(=O)NCc2ccco2)n1` here?
Its inhibition is 8.2% (inactive).

What about the cell count of the same molecule?
Its cell count is 355.

Which results are given for `COc1ccc(NC(=O)NCCN2C(=O)C3C4C=CC(C4)C3C2=O)cc1` (stereo not given)?
inhibition: -0.8% (inactive); cell count: 572

Which inhibition does the source give for `CCC(=O)c1ccc(OCC(O)CN2CCN(S(=O)(=O)N3CCCCC3)CC2)cc1` (stereo not given) here?
The inhibition was 1.3% (inactive).

What about the cell count of the same molecule?
Its cell count is 450.

With `O=C(c1cccs1)N(Cc1ccco1)Cc1cc2ccccc2[nH]c1=O` as the molecule, how does the inhibition read?
The inhibition was 6.2% (inactive).

And the cell count?
The cell count was 420.

Which results are given for `COc1cccc(NC(=O)C2CCN(c3ncccn3)CC2)c1`?
inhibition: -18.4% (inactive); cell count: 746

Which cell count does the source give for `CC(=O)Nc1ccc(-c2nn[nH]n2)cc1Cl` here?
The cell count was 630.

And the inhibition?
The inhibition was -10.7% (inactive).

Which cell count does the source give for `COc1cccc(N(C(=O)c2ccco2)C(C(=O)NC2CCCC2)c2ccc(N(C)C)cc2)c1` (stereo not given) here?
Its cell count is 582.

What about the inhibition of the same molecule?
Its inhibition is -1.6% (inactive).

What does the source list for `CCN(CC)C(=O)C1CCC(CNS(=O)(=O)c2cccc3cccnc23)CC1` (stereo not given)?
cell count: 787; inhibition: 4.4% (inactive)

Which inhibition does the source give for `COc1ccc(C(=O)COC(=O)CCn2nnc(-c3cccs3)n2)cc1` here?
The inhibition was 2.2% (inactive).

And the cell count?
Its cell count is 237.

For `Fc1cccc(-c2cc3nc4c(c(N5CCN(c6cnccn6)CC5)n3n2)CCCC4)c1`, which inhibition is on record?
Its inhibition is -3.1% (inactive).

What about the cell count of the same molecule?
Its cell count is 468.

With `Cc1ccc(Nc2cc(C)nc3ncnn23)c(Cl)c1` as the molecule, how does the cell count read?
Its cell count is 551.

And the inhibition?
Its inhibition is 7.9% (inactive).

For `O=C1CCC(c2ccccc2)N1C(=O)c1cccnc1` (stereo not given), which cell count is on record?
Its cell count is 565.

What about the inhibition of the same molecule?
The inhibition was -17.3% (inactive).

Which inhibition does the source give for `CC1CCc2c(sc3c2C2=NS(=O)(=O)CCN2C=N3)C1` (stereo not given) here?
Its inhibition is 2.9% (inactive).

What about the cell count of the same molecule?
Its cell count is 188.

Which inhibition does the source give for `CCn1c(SCc2nc(-c3cccs3)no2)nnc1-c1c[nH]c2ccccc12` here?
Its inhibition is 3.4% (inactive).

And the cell count?
The cell count was 296.

Which results are given for `CC(CN1CCCCC1)OC(=O)c1ccc2c(c1)OCO2` (stereo not given)?
cell count: 639; inhibition: 4.9% (inactive)

Which results are given for `CN1CCN(S(=O)(=O)c2ccc(NC(=O)Nc3cccc(Cl)c3)cc2)CC1`?
inhibition: 0.3% (inactive); cell count: 468

For `CCC(C)OC(=O)c1[nH]c2c(c1C)C(=O)CC(c1ccc(N(C)C)cc1)C2` (stereo not given), which inhibition is on record?
Its inhibition is -3.2% (inactive).

And the cell count?
The cell count was 717.

With `COc1cccc(C=Nc2ccc3c(c2)OCCO3)c1O` as the molecule, how does the inhibition read?
The inhibition was 5.1% (inactive).

And the cell count?
The cell count was 301.

Which results are given for `O=C(Cn1ncc2c1-c1ccccc1OC2)Nc1ccc(Cl)cn1`?
inhibition: -2.9% (inactive); cell count: 462

With `CCOC(=O)c1c(C)n(C)c2c(C)cc(O)c(OC(C)=O)c12` as the molecule, how does the inhibition read?
The inhibition was -5% (inactive).

What about the cell count of the same molecule?
Its cell count is 292.

With `COc1ccccc1CCNC(=O)C1CCCO1` (stereo not given) as the molecule, how does the inhibition read?
Its inhibition is -8.8% (inactive).

And the cell count?
Its cell count is 665.

Which results are given for `CCCSc1nnc2nc3c(nn12)c1ccccc1n3C`?
cell count: 572; inhibition: 4.4% (inactive)

With `CCN(CCNC(=O)C1CCN(S(=O)(=O)c2cccc3cccnc23)CC1)c1ccccc1` as the molecule, how does the cell count read?
The cell count was 614.

And the inhibition?
Its inhibition is 5.8% (inactive).
